From PubChem
Hits are enriched below; roughly 2% of the tested compounds scored in any of these assays.
HMGR II inh: inhibitors of class II HMG-CoA reductase from Enterococcus faecalis | purified E. faecalis HMGR, NADPH absorbance 340 nm kinetic | inhibition, % at 10 µM | 190,000 tested, 0.41% active | AID 1066;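 active means inhibition above a set limit, the median over all tested compounds plus 3 SD, cut at about 9.5% in these data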;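 further: enzyme runs in reverse so mevalonate oxidation gives rising NADPH absorbance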
PKD1 kinase inh: inhibitors of human PKD1 kinase; Q15139; PKD1 kinase fluorescence polarization assay; inhibition, % (concentration not given with the values); 200,000 tested, 0.056% active; AID 797; in the data active means inhibition above about 50%
Hsp70 act: transcriptional activators of Hsp70. HeLa Hsp70 promoter luciferase reporter, luminescence; scaled: vehicle 0, proteasome-inhibitor control 100%. activation, % at 10 µM. 200,000 tested, 0.04% active;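 active means activation above the mean across all tested compounds plus 3 SD, cutoff set per campaign, cut at about 5.5% in these data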
Wee1 degr inh: blocks degradation of human Wee1 kinase; HeLa Luc-Wee1K328M stability, luciferase luminescence; 100% = proteasome inhibitor MG132 effect; reporter increase, % at 5 µM; 220,000 tested, 1.2% active; AID 1321;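 active means activation above the mean of all tested compounds plus 3 SD, set per screening run, cut at about 8.8% in these data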;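 further: cells exposed to compound for 20 h before luminescence read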
Target sequence (P30291 whole entry K328M): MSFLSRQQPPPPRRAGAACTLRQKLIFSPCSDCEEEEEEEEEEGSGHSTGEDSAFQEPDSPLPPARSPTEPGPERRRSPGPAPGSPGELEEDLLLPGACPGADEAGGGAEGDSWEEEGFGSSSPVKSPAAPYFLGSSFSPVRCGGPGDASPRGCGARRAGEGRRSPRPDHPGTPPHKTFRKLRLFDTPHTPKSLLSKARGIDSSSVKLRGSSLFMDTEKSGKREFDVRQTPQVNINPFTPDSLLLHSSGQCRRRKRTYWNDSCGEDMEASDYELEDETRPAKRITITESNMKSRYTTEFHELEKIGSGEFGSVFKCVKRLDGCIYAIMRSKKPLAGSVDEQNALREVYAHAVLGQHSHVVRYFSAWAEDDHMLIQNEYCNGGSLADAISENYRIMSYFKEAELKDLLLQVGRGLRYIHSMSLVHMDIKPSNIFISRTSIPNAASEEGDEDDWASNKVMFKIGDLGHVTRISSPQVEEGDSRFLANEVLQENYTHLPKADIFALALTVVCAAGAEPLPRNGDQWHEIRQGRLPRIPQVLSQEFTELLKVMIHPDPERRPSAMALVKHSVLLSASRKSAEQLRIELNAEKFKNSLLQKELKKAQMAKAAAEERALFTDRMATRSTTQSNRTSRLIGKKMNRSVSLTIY
Arbovirus anti: arbovirus infection inhibition; arbovirus infection cell-based antiviral screen; AID 1251; inhibition, % at 10 µM; 200,000 tested, 0.37% active; in the data active means inhibition above about 30%
Wee1 degr conf: confirmation of human Wee1 degradation inhibitors; shares compounds with Wee1 degr inh; HeLa Luc-Wee1K328M degradation, luminescence; vehicle 0%, proteasome-blocked wells 100%; activation, % at 5 µM; 1,100 tested, 4% active; in the data active means activation above about 8.9%
A number is an active result; . = inactive; / = not tested or not shown.

SMILES	HMGR II inh	PKD1 kinase inh	Hsp70 act	Wee1 degr inh	Arbovirus anti	Wee1 degr conf
O=c1[nH]c2ccccc2nc1/C=C(\O)c1cccs1	.	.	.	15.7	.	9.6
CCOc1ccc(-c2cc(C(=O)NN3CCN(C)CC3)c3cc(Cl)ccc3n2)cc1	.	.	.	11.0	.	.
Cc1ccc(NC(=O)c2scc3c2CCCC3)cc1	.	.	.	12	.	.
CCc1cccc(CC)c1N(COC)C(=O)Cn1ccccc1=N	.	.	.	13	.	.
Cc1cc(C)n2nc(C(=O)OCC(=O)N(CC(C)C)CC(C)C)nc2n1	.	.	.	.	.	/
CC(=O)c1ccc(NC(=S)NCCc2ccc(S(N)(=O)=O)cc2)cc1	.	.	.	27	.	.
NCCOc1ccccc1OCCN	.	.	.	12	.	.
CC(=O)N1CCc2ccc(NC(=O)c3c(-c4c(Cl)cccc4Cl)noc3C)cc21	/	/	/	.	/	/
CCOc1ccc(C2C=C(c3ccc(F)cc3)Nc3ncnn32)cc1 (configuration not stated)	.	.	.	.	.	/
CC(NC(=O)COC(=O)C1CSC2(C)CCC(=O)N12)C12CC3CC(CC(C3)C1)C2 (configuration not stated)	.	.	.	12	.	.
CC(=O)N(C)c1ccc(N=Nc2c(C)[nH]n(C(N)=S)c2=O)cc1	.	.	.	17	.	.
Cc1cccc2cc3c(N)c(C(=O)N4CCOCC4)sc3nc12	.	.	.	14	.	.
FC(F)(F)c1cccc(-c2nc3nc(Cl)c(Cl)nc3[nH]2)c1	/	/	/	.	/	/
COc1ccc(N2C(=O)/C(=C\c3ccco3)N=C2SCC(=O)NC(C)(C)C)cc1Cl	.	.	.	.	.	/
CCNS(=O)(=O)c1ccc(NC(=O)CC(C)c2ccccc2)cc1 (configuration not stated)	.	.	.	.	.	/
Nc1nc(SCC(=O)Nc2ccc([N+](=O)[O-])cc2)n[nH]1	.	.	.	.	.	/
OCCC1CN(Cc2cn[nH]c2C2CCCCC2)CCN1C1CCCC1 (configuration not stated)	.	.	.	.	.	/
C/C(=N\Nc1ccc(S(=O)(=O)Nc2ccc(Cl)cc2)cc1[N+](=O)[O-])c1ccc(N2CCOCC2)cc1	.	.	.	12	.	.
COC(=O)Cc1c(C(=O)OC)nnn1-c1ccc(OC(F)(F)F)cc1	.	.	.	15.9	.	.
O=C(O)CCN1CCc2ccccc2C1c1cccs1 (configuration not stated)	.	.	.	.	.	/
COc1cc(/C=C(\C#N)c2nc3ccccc3n2C)cc(OC)c1O	.	.	.	.	.	/
O=C(Nc1nc2ccccc2[nH]1)c1cccs1	.	.	.	12.3	.	.
Cc1c(O)ccc2c(O)c(NC(=O)c3ccc4c(c3)CCC(C)(C)O4)c(=O)oc12	/	/	/	11.6	/	.
O=C(NNC(=S)Nc1cccc(C(F)(F)F)c1)c1ccccc1Cl	.	.	.	12	.	.
CS(=O)(=O)N1CCc2cc(C(=O)NC3CC3)ccc21	.	.	.	14	.	.
SMILES	HMGR II inh	PKD1 kinase inh	Hsp70 act	Wee1 degr inh	Arbovirus anti	Wee1 degr conf
CC1=C(C(=O)OCC2CCCO2)C(c2ccc(Cl)cc2)NC(=O)N1 (configuration not stated)	.	.	.	12	.	.
O=S(=O)(Nc1ccc(-c2cn3ccccc3n2)cc1)c1ccccc1	/	/	/	.	/	/
Nc1ccccc1C(=O)N/N=C1/C2CN3CCN(C2)CC1(Cc1ccccc1)C3	.	.	.	13	.	.
COc1ccc(CCNC(=O)c2ccc(-c3ccc([N+](=O)[O-])cc3Cl)o2)cc1	.	.	.	.	.	/
Cc1ccc(-n2[nH]c(C)c(/C=N/Nc3ccc([N+](=O)[O-])cc3[N+](=O)[O-])c2=O)cc1	.	.	.	.	.	/
CC(C)c1nnc(NC(=O)CCC(=O)NC2CCCc3ccccc32)s1 (configuration not stated)	.	.	.	.	.	/
Cc1ccc(NC(=O)c2cc3c(s2)CCCC3)cc1	.	.	.	16	.	.
CNc1nnc(Sc2ncccc2[N+](=O)[O-])s1	/	/	/	.	/	/
COc1ccc(C2N=C(c3ccccc3)C(C)(C)N2O)cc1 (configuration not stated)	.	.	.	31	.	.
C=CCn1c(SCC(=O)c2[nH]c(C)c(C(=O)OC)c2C)nc2scc(-c3ccc(OC)c(OC)c3)c2c1=O	.	.	.	.	.	/
Cc1cccc(C(=O)NC2=NCCS2)c1	.	.	.	33	.	.
Cn1cccc1/C=C1\SC(=Nc2ccc(O)cc2)NC1=O	/	/	/	.	/	/
Cc1cc(C)nc(N2CCCC(C(=O)Nc3nnc(C)s3)C2)n1 (configuration not stated)	.	.	.	.	.	/
